Laboratory results: PubChem BioAssay AID652154 (Broad Institute, 2013)
Values joined by “and” are separate entries in the source; they are usually repeats but may differ in a detail not shown here. Identical values can stand only once. Screen size: about 360,000 compounds; about 4,200 (1.2%) were called active. The list comes from a sample in which actives are over-represented; it also holds similar structures and randomly drawn compounds. A number with no mark means an inactive call.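 The calls were made as follows: active = mean replicate inhibition at least 60% with every replicate also reaching 60%; inconclusive = only one of the two criteria is met; inactive = mean below 60% and not all replicates reaching 60%.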

Assay: PAX8 transcriptional activity inhibition in RMG-I – RMG-I cells, luciferase, single concentration, primary screen (AID 652154);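 also: luciferase light reporting Pax8 driven TPO promoter activity; plate controls were median of neutral control wells for no effect and mitoxantrone controls for full effect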
Settings: RMG-I TPO-luciferase reporter, SteadyGlo, 24 h; at 12.6 µM; active compounds read high

Row | SMILES | inhibition
1 | CCCC#Cc1ccc2c(c1)O[C@@H](CN(C)C(=O)CC)[C@H](C)CN([C@H](C)CO)S2(=O)=O | -8.15%
2 | Cc1noc(C)c1S(=O)(=O)N(C)C[C@@H]1OCCCC[C@@H](C)Oc2ccc(NC(=O)Nc3ccccc3)cc2C(=O)N([C@H](C)CO)C[C@@H]1C | 4.8%
3 | CC(C)NC(=O)N(C)C[C@@H]1Oc2ccc(N(C)C)cc2CC(=O)N([C@H](C)CO)C[C@@H]1C | -4.65%
4 | O=C(c1ccncc1)N1C[C@@H]2[C@H](c3ccccc31)[C@H](CO)N2C(=O)c1ccncc1 | -12.9%
5 | O=C(C[C@@H]1CC[C@@H]2[C@H](COC[C@@H](O)CN2Cc2cc(F)cc(F)c2)O1)NCc1cccc(F)c1 | 16%
6 | C[C@@H]1CCCCO[C@@H](CN(C)C(=O)NC2CCCCC2)[C@H](C)CN([C@@H](C)CO)C(=O)c2cc(NC(=O)Nc3ccc(F)cc3)ccc2O1 | 17.7%
7 | COCC#Cc1ccc2c(c1)O[C@@H](CN(C)Cc1cccnc1)[C@@H](C)CN([C@H](C)CO)S2(=O)=O | -14.2%
8 | C[C@@H]1CCCCO[C@H](CN(C)CC2CC2)[C@@H](C)CN([C@H](C)CO)C(=O)c2cc(NC(=O)Nc3ccc(F)cc3)ccc2O1 | 2.41%
9 | C[C@@H]1CCCCO[C@H](CN(C)Cc2ccncc2)[C@H](C)CN([C@H](C)CO)C(=O)c2cc(NC(=O)Nc3ccccc3)ccc2O1 | 18.7%
10 | O=C(C1CCCCC1)N1C[C@@H]2N[C@H](C1)C2c1ccc(-c2cccc(F)c2)cc1 (stereo partly drawn) | -14.7% and -21.2%
11 | O=C(c1ccccc1)N1CCN(c2cc(-c3ccccc3)nc3cc(-c4cccc(Cl)c4)nn23)CC1 | 40.2%
12 | COc1ccccc1NC(=O)N1CC(=O)N2[C@@H](CO)[C@H](c3ccc(C#CC4CC4)cc3)[C@@H]2C1 | -15.3%
13 | C[C@@H]1CCCCO[C@@H](CN(C)Cc2ccc3c(c2)OCO3)[C@@H](C)CN([C@@H](C)CO)C(=O)c2cc(NC(=O)Nc3ccccc3)ccc2O1 | -0.474%
14 | COc1cccc(S(=O)(=O)N(C)C[C@@H]2Oc3cc(C4=CCCCC4)ccc3S(=O)(=O)N([C@H](C)CO)C[C@H]2C)c1 | 65.8% (active)
15 | Cc1cccc(-c2ccc(C3[C@@H]4CN(C(=O)Nc5ccc(C(F)(F)F)cc5)C[C@H]3N4)cc2)c1 (stereo partly drawn) | 116% (active) and 119% (active)
16 | CN(C)C(=O)C[C@@H]1CC[C@@H](NC(=O)NC2CCCC2)[C@@H](CO)O1 | -11%
17 | CCCNC(=O)N1C[C@H]2[C@@H](c3ccccc31)[C@H](CO)N2C(=O)NC(C)C | -13%
18 | CC(=O)N[C@@H]1CC[C@@H](CCNC(=O)C2CC2)O[C@H]1CO | 11.9%
19 | O=C(NNC(=S)NC(=O)c1cn(-c2ccccc2)nc1-c1ccccc1)c1ccncc1 | -7.23%
20 | COc1cc2c(cc1OC)CN(C(=O)c1cc(S(=O)(=O)N3CCCCC3)ccc1Cl)CC2 | -3.73%
21 | Cc1ccc(S(=O)(=O)N(C)C[C@@H]2OCCCC[C@@H](C)Oc3ccc(NS(=O)(=O)c4ccccc4)cc3C(=O)N([C@H](C)CO)C[C@@H]2C)cc1 | -6.72%
22 | COc1cc(C2C(C(=O)Nc3ccccc3OC)=C(C)Nc3ncnn32)ccc1O (stereo not drawn) | 24.6%

Row | SMILES | inhibition
23 | C[C@H]1CN([C@@H](C)CO)C(=O)c2cccc(NS(=O)(=O)c3cn(C)cn3)c2O[C@@H]1CN(C)C(=O)Nc1ccc(F)cc1 | -9.83%
24 | C[C@H]1CN([C@@H](C)CO)S(=O)(=O)c2ccc(C#CC3CCCC3)cc2O[C@H]1CN(C)C(=O)Cc1ccncc1 | 32.9%
25 | Cc1cc(OC(=O)NCCc2ccc(F)cc2)ccc1F | -1.24%
26 | Cc1ccc(-c2csc(NC(=O)C3=COCCO3)n2)cc1C | -109%
27 | CC(C)NC(=O)Nc1ccc2c(c1)C(=O)N([C@H](C)CO)C[C@@H](C)[C@@H](CN(C)C(=O)c1ccncc1)OCCCC[C@H](C)O2 | 1.42%
28 | O=C(N[C@H]1CC[C@H](CCn2cc(C3(O)CCCC3)nn2)O[C@H]1CO)C1CC1 | 13.3%
29 | O=C(c1cccnc1)N1CC[C@H]2[C@H](CO)Nc3ccc(-c4ccc(F)cc4)cc3[C@H]21 | 1.77%
30 | CCCNC(=O)N1C[C@H]2[C@@H](c3ccccc31)[C@@H](CO)N2C(=O)NCCC | -23.2%
31 | COc1ccc(S(=O)(=O)N2CCCCN3[C@H](CO)[C@H](c4ccc(C5=CCCCC5)cc4)[C@@H]3C2)cc1 | 69.6% (active)
32 | COC(=O)[C@@]1(Cc2ccc(F)cc2)[C@H]2c3cc(C(=O)N4CCCC4)n(C[C@H](O)CO)c3C[C@H]2CN1C(=O)c1ccccc1 | 0.0525%
33 | Cc1ccc(C)c(S(=O)(=O)N2CCN(c3ncnc4sccc34)CC2)c1 | 73.6% (active)
34 | Cc1ccc(S(=O)(=O)Nc2ccc3c(c2)C(=O)N([C@@H](C)CO)C[C@@H](C)[C@H](CN(C)CC2CC2)O3)cc1 | -3.68%
35 | COc1cccc(C(=O)Nc2nc3ccc(S(C)(=O)=O)cc3s2)c1 | 80.8% (active)
36 | CCC(=O)Nc1ccc2c(c1)nc(CCN1CCN(c3ccccn3)CC1)n2C | -3.44%
37 | C[C@H](NC(=O)C[C@H]1CC[C@H]2[C@@H](COC[C@H](O)CN2C(=O)Nc2cc(Cl)cc(Cl)c2)O1)c1ccccc1 | 3.71%
38 | CN(C)C(=O)[C@@H]1[C@@H](CO)[C@@H]2Cn3c(cccc3=O)[C@@H]2N1C(=O)C1CCC1 | -6.21%
39 | O=C(C[C@@H]1C=C[C@@H](NC(=O)c2cccnc2)[C@H](CO)O1)NCc1ccncn1 | 2.15%
40 | CCCCn1c(O)c(N=NC(=O)Cn2c(C(F)(F)F)nc3ccccc32)c2ccccc21 | 125% (active)
41 | O=C(C[C@@H]1CC[C@@H]2[C@H](COC[C@@H](O)CN2Cc2ccc(F)cc2)O1)NCc1ccncn1 | -11.3%
42 | CN(C(=O)CSc1nnc(C2CC2)n1C)C1CCCc2ccccc21 (stereo not drawn) | 8.2%
43 | CCNC(=O)C[C@H]1CC[C@@H]2[C@H](COC[C@H](O)CN2S(=O)(=O)c2ccc(Oc3ccccc3)cc2)O1 | -12.7%
